Experimental data as given in PubChem BioAssay (NCI).
The panel holds about 83,000 compounds, 20% with a hit somewhere; the sample as a whole holds those more often.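 Negative percent growth values reflect cell death: -40 means 40% of the cells present at the start died, and -100 means all died.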 Values without a mark were called inactive. Activity calls are given as the source filed them. Rule for the calls: active = growth percent below 10; inactive = the rest.

Columns and labels:
Test in all cases: NCI-60 one-dose screen, 48 h (100 = growth as untreated, 0 = no growth, -100 = all killed)
[1] = system: SK-MEL-2 melanoma; conditions: 10 µM unless noted
[2] = system: SN12C renal; conditions: 10 µM unless noted
[3] = system: UO-31 renal; conditions: 10 µM unless noted
[4] = system: TK-10 renal; conditions: 10 µM unless noted
[5] = system: ACHN renal; conditions: 10 µM unless noted
[6] = system: CAKI-1 renal; conditions: 10 µM
[7] = system: A498 renal; conditions: 10 µM unless noted
[8] = system: CCRF-CEM leukemia; conditions: 10 µM unless noted
[9] = system: MOLT-4 leukemia; conditions: 10 µM unless noted
[10] = system: SR leukemia; conditions: 10 µM unless noted
[11] = system: RPMI-8226 leukemia; conditions: 10 µM unless noted
[12] = system: OVCAR-8 ovarian; conditions: 10 µM unless noted
[13] = system: OVCAR-5 ovarian; conditions: 10 µM unless noted
[14] = system: OVCAR-4 ovarian; conditions: 10 µM unless noted
[15] = system: SK-OV-3 ovarian; conditions: 10 µM unless noted
[16] = system: IGROV1 ovarian; conditions: 10 µM unless noted
[17] = system: HS 578T breast; conditions: 10 µM unless noted
[18] = system: NCI/ADR-RES ovarian; conditions: 10 µM unless noted
[19] = system: EKVX NSCLC; conditions: 10 µM unless noted
[20] = system: OVCAR-3 ovarian; conditions: 10 µM unless noted

Row | SMILES | growth [1] | growth [2] | growth [3] | growth [4] | growth [5] | growth [6] | growth [7] | growth [8] | growth [9] | growth [10] | growth [11] | growth [12] | growth [13] | growth [14] | growth [15] | growth [16] | growth [17] | growth [18] | growth [19] | growth [20]
1 | COc1ccc2c(ccn2C(=O)N2c3ccccc3Sc3ccccc32)c1 | 4.71% (active) | 47.3% | 55% | 65.1% | 49.2% | 30.9% | -8.02% (active) | 18.7% | 37.2% | 22% | 16.8% | 31.9% | 60.6% | 66.5% | 42.5% | 39.2% | 19.8% | 11.6% | – | –
2 | NC(N)=NS(=O)(=O)c1ccc(N=NC2C(=O)NN(c3ccccc3)C2=O)cc1 (stereo unspecified) | – | 101% | 82.9% | 106% | 95.9% | 87.7% | 98.2% | 116% | 106% | 109% | 98.8% | 104% | 101% | 104% | 112% | 103% | 89% | 99.9% | 110% | –
3 | CS(=O)(=O)c1nccc(-c2c(-c3ccc(F)c(OCc4ccccc4)c3)nc3sccn23)n1 | – | 97.5% | 86% | 101% | 93.4% | 93.6% | 80.3% | 54.7% | 74% | 16.6% | 43.3% | 99.6% | 100% | 104% | 117% | 101% | 91.3% | 99.9% | 87.6% | –
4 | CCN1C(=O)N(CC)C2SC(N/N=C/c3ccccc3F)=NC21 (stereo unspecified) | 12% | 34.6% | 50.2% | 87.7% | 34.4% | 31.3% | -22.1% (active) | 20% | 15.5% | 18.7% | 20.3% | 3.86% (active) | 47.5% | 68.4% | 30.4% | 28.3% | 11.9% | 5.59% (active) | – | –
5 | CCN1C(=O)N(CC)C2SC(N/N=C/c3ccccc3)=NC21 (stereo unspecified) | 9.45% (active) | 34.4% | 54.6% | 81.3% | 36% | – | -19.2% (active) | 16.7% | 21.4% | 18.6% | 21.2% | 8.59% (active) | 51.6% | 71.6% | 38.3% | 28% | 15.8% | 3.93% (active) | – | –
6 | COc1cc2oc(-c3cccc(NC(=O)c4cc(NC(=O)[C@H](C)N)ccc4Cl)c3)cc(=O)c2c(OC)c1OC | – | 90.9% | 72.3% | 99.8% | 91.3% | 85.3% | 71.8% | 71.7% | 76.3% | 73.1% | 67.2% | 69% | 106% | 85.9% | 120% | 96.7% | 99.9% | 88.6% | 90.7% | –
7 | C=C1C(=O)O[C@@H]2C[C@@H](C)CCC(=O)[C@](C)(OC(C)=O)C[C@H](OC(=O)/C(C)=C\C)[C@@H]12 | 81% | – | 85.4% | 55.4% | 41.9% | 63.1% | 119% | -17.2% (active) | 50.8% | 4.94% (active) | 32.3% | 66.8% | 114% | 81.2% | 94.8% | 89.2% | 101% | 97.2% | 73.2% | 34.9%
8 | CCOC(=O)/C(F)=C/C1CC1C1CCCCC1 (stereo unspecified) | – | 103% | 91.5% | 95.3% | 105% | 90.9% | 97.2% | 114% | 102% | 111% | 105% | 109% | 102% | 107% | 126% | 110% | 105% | 101% | 110% | –
9 | CCN1C(=O)N(CC)C2SC(N/N=C/c3cccs3)=NC21 (stereo unspecified) | 13.5% | 29.9% | 53.4% | 84.5% | 32.9% | 27.1% | -23% (active) | 17.8% | 13.3% | 15.1% | 23.3% | -4.75% (active) | 43.6% | – | 31.9% | 23.7% | 15.4% | -0.335% (active) | – | –
10 | O=c1[nH]c2cc(Cl)ccc2n1C1CCN(c2ccc3nnc(Cl)n3n2)CC1 | 93.1% | 95.3% | -30.9% (active) | 92.9% | 88.2% | 78.6% | 61.5% | 89% | 101% | 81.8% | 90.9% | 93.4% | 95.5% | 88.7% | 77.5% | 96.6% | 87.7% | 99.9% | – | –
11 | C=C1C(=O)O[C@@H]2/C=C(/C)C3=CC(=O)[C@@](C)(C[C@H](OC(=O)/C(C)=C\C)[C@@H]12)O3 | -28.5% (active) | – | -85.4% (active) | -18% (active) | -39.1% (active) | 6.13% (active) | 59.5% | -14.9% (active) | 0.44% (active) | 2.49% (active) | -11.3% (active) | 8.15% (active) | 4.42% (active) | 21% | 92.6% | 19% | 46.5% | 17.4% | 21.6% | 2.79% (active)
12 | O=C(/C=C/Nc1ccc(S(=O)(=O)O)cc1)c1ccc(F)cc1 | – | 105% | 91.8% | 97.2% | 101% | 90.4% | 93% | 98.5% | 102% | 90.8% | 95.9% | 99.5% | 103% | 105% | 117% | 109% | 97.3% | 97.3% | 107% | –
13 | CNC(=O)c1cc(Oc2ccc3nc(NC(=O)c4ccc(CN5CCCN(C)CC5)c(C(F)(F)F)c4)sc3c2)ccn1 | – | 54.9% | 4.18% (active) | 47.9% | 4.16% (active) | 14.6% | 66.2% | 8.38% (active) | -35.2% (active) | -59.8% (active) | -31.1% (active) | 32.4% | 53.6% | 52.3% | 80.3% | 60.6% | -1.04% (active) | 60.6% | 40.1% | –
14 | CS(=O)(=O)c1ccc2c(c1)c1c(n2Cc2ccc(Cl)cc2)CCCC1 | – | 73.6% | 55.1% | 89.3% | 66.8% | 54.4% | 74.3% | 81.9% | 64.3% | 41.2% | 55.8% | 72.7% | 88.1% | 75.1% | 97.5% | 64% | 85.4% | 48.4% | 71.2% | –
15 | Clc1ccc(-c2csc(Nc3cccc(Nc4csc(-c5ccc(Cl)cc5)n4)c3)n2)cc1 | – | 63.1% | 51.5% | 98.2% | 54.3% | 51.9% | 67.8% | 94.1% | 60.7% | 96.8% | 86.3% | 87.3% | 77.5% | 76.5% | 79.3% | 50.6% | 73.4% | 79.5% | 61.8% | –
16 | CNC(=O)c1cc(Oc2ccc3nc(NC(=O)c4cc(C)cc(C)c4)sc3c2)ccn1 | – | 90.3% | 78.8% | 78.5% | 93.4% | 79% | 59.7% | 57.3% | 58.3% | 30.9% | 51.9% | 91.1% | 104% | 77% | 97.4% | 88.7% | 85.8% | 76% | 82% | –
17 | CN1CCN(c2ccc(C(=O)Nc3cccc(-c4cn(-c5ccc(S(N)(=O)=O)cc5)nn4)c3)cc2C(F)(F)F)CC1 | – | 92.4% | 86.9% | 117% | 87.6% | 73.8% | 97.6% | 70.8% | 13.2% | -1.19% (active) | 10.7% | 86.7% | 84.3% | 84.8% | 102% | 86.9% | 71% | 101% | 89.9% | –
